Experimental data from PubChem BioAssay (NCATS).
Where “and” joins values, the source holds several entries; their conditions need not be identical. Equal values may be shown once. Inconclusive results are not listed. Calls of active or inactive are those of the source. Unless noted, the call rests on the fitted dose curve; in most records, active means well fitted curve in the direction sought with a large enough effect; inconclusive means small, poorly fitted or top-dose-only effect, or another doubt; inactive means no such curve, though single readings can be large; an effect the other way counts as inactive or inconclusive. Residues, ends and D or L forms follow the SMILES beside them. *: point of attachment. Cbz = O=C(OCc1ccccc1)*; CH2Cl = ClC*

Columns and labels:
[1] = target: Aldehyde dehydrogenase, mitochondrial (Homo sapiens) (UniProt P05091); experiment: qHTS for Inhibitors of the Aldehyde Dehydrogenase Family (ALDH2) Confirmatory screens (AID 2061303; active means well fitted inhibition curve with a large enough effect; title and protocol of this record describe different tests; further: nearly all actives have a fitted effect of over 45% in size; further: potency means the concentration at half of the fitted maximal effect)
[2] = qHTS for Inhibitors of the Aldehyde Dehydrogenase Family (ALDH1A2, ALDH1A3, ALDH2, ALDH3A1) (AID 2061307); further: nearly all actives have a fitted effect of over 50% in size; on Potency: test system not described further here; potency means the concentration at half of the fitted maximal effect
[3] = target: Retinaldehyde dehydrogenase 3 (Homo sapiens) (UniProt P47895); experiment: qHTS for Inhibitors of the Aldehyde Dehydrogenase Family (ALDH1A3) Confirmatory screens (AID 2061311); further: nearly all actives have a fitted effect of over 60% in size; further: potency means the concentration at half of the fitted maximal effect
[4] = target: Retinal dehydrogenase 2 (Homo sapiens) (UniProt O94788); experiment: qHTS for Inhibitors of the Aldehyde Dehydrogenase Family (ALDH1A2) Confirmation screens (AID 2061314); further: nearly all actives have a fitted effect of over 65% in size; further: potency means the concentration at half of the fitted maximal effect
[5] = target: Aldehyde dehydrogenase 1A1 (Homo sapiens) (UniProt P00352); experiment: qHTS for Inhibitors of the Aldehyde Dehydrogenase Family (ALDH1A1) Confirmatory screens (AID 2061316); further: nearly all actives have a fitted effect of over 65% in size; further: potency means the concentration at half of the fitted maximal effect
[6] = target: Retinaldehyde dehydrogenase 3 (Homo sapiens) (UniProt P47895); experiment: qHTS for Inhibitors of the Aldehyde Dehydrogenase Family (ALDH1A3) Primary screen (AID 2061315)
[7] = BET inhibitor-based combinations targeting novel dependencies in MECOM-rearranged (r) AML: OCI-AML3 cell line (AID 2202232); settings: Potency: OCI-AML3 viability; further: potency means the concentration at half of the fitted maximal effect; nearly all actives have a fitted effect of over 35% in size
Procedure, shortened: (§1)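 Readout: CellTiter-Glo luminescence. Exposure: 48 h, 11 concentrations, 500 cells/well. Metric: AUC and within-line Z-AUC after DMSO/empty-well normalization.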

[8] = BET inhibitor-based combinations targeting novel dependencies in MECOM-rearranged (r) AML: MV-4-11 cell line (AID 2202233); further: potency means the concentration at half of the fitted maximal effect; nearly all actives have a fitted effect of over 45% in size
Procedure, shortened: (§2)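 Seeding density was 500 cells/well, and drug exposure lasted 48 hr under standard culture conditions. Read-out used CellTiter-Glo reagent with a 15 min room-temperature incubation before luminescence measurement; AUC and Z-AUC summarize the normalized responses.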

[9] = BET inhibitor-based combinations targeting novel dependencies in MECOM-rearranged (r) AML: UCSD-AML1 cell line (AID 2202235); further: series mostly up to about 46 µM; nearly all actives have a fitted effect of over 40% in size
Procedure, shortened: as §2

[10] = BET inhibitor-based combinations targeting novel dependencies in MECOM-rearranged (r) AML: AML-194 cell line (AID 2202237; further: nearly all actives have a fitted effect of over 40% in size)
Procedure, shortened: as §1

Measured: Potency

CC(=O)c1ccc(N2CCN(S(=O)(=O)c3ccc4c(c3)C(C)(C)C(=O)N4)CC2)cc1
active: [3] 5.01 µM
inactive: [1] | [2] | [4] | [5]

COc1ccc(S(=O)(=O)N2CCN(C(=O)c3ccc([N+](=O)[O-])o3)CC2)cc1
inactive: [1] | [2] | [3] | [4]
active: [5] 10 µM

CCCCNC(=O)[C@@H]1Cc2ccccc2N1C(=O)[C@@H](N)CC
inactive: [1] | [2] | [3] | [4] | [6] | [5]

COc1ccc(N2CCN(c3nc(C(=O)NCc4cccc(C)c4)cs3)CC2)cc1
active: [2] 2.51 µM
inactive: [1] | [3] | [4] | [5]

COc1ccc(Nc2ncc(C(=O)N3CCN(c4ccc(F)cc4)CC3)c3ccccc23)cc1
inactive: [1] | [3] | [4] | [5]
active: [2] 15.8 µM

N#Cc1c(-c2ccc3c(c2)OCO3)no[n+]1[O-]
active: [2] 1.13 µM | [4] 10.1 µM
inactive: [1] | [3] | [6] | [5]

N#Cc1c(-c2ccc(C(=O)c3ccc(O)cc3)cc2)no[n+]1[O-]
inactive: [6]
active: [1] 10 µM | [2] 11.3 µM | [3] 15.8 µM | [4] 0.712 µM | [5] 12.7 µM

COc1ccc(C2Nc3ccccc3C(=O)N2Cc2ccco2)cc1COc1cccc(NC(C)=O)c1 (stereo unspecified)
active: [1] 11.3 µM | [2] 12.7 µM | [3] 11.3 µM | [4] 11.3 µM | [5] 4 µM
inactive: [6]

O=C(CN1C(=O)N/C(=C\c2cccn2-c2cccc(C(=O)O)c2)C1=O)Nc1ccc(F)cc1
inactive: [1] | [2] | [3] | [4] | [6]

CC(=O)N1CCN(c2ccc(NCc3ccc(-c4ccc(Br)cc4)o3)cc2)CC1
inactive: [6]
active: [1] 0.142 µM | [2] 2.01 µM | [3] 25.2 µM | [4] 2.52 µM | [5] 5.65 µM

CC(C)(C)OC(=O)N1CCN(c2ccc(NCc3cncc(-c4ccc(C#N)cc4)c3)cc2)CC1
inactive: [3] | [4] | [6] | [5]
active: [1] 1.79 µM | [2] 0.634 µM

Cc1ccc(OCCn2c(CCNC(=O)c3ccccc3[N+](=O)[O-])nc3ccccc32)cc1
inactive: [1] | [2] | [3] | [4] | [6]

Oc1ccc(CNc2cccnc2)c2cccnc12
active: [1] 10.1 µM | [2] 7.98 µM | [3] 4.49 µM | [4] 5.65 µM | [5] 4 µM

Cc1noc(C)c1-c1cccc(-c2nn3c(=O)cc(N4CCNCC4)nc3s2)c1
inactive: [6]
active: [1] 3.98 µM | [2] 0.891 µM | [3] 17.8 µM | [4] 6.31 µM

COc1ccc(C2Nc3ccccc3C(=O)N2CC(C)(C)C)cc1COc1ccc(NC(C)=O)cc1 (stereo unspecified)
inactive: [6]
active: [1] 11.2 µM | [2] 1.59 µM | [3] 15.8 µM | [4] 31.6 µM | [5] 25.2 µM

Cc1cccc(CNc2ccnc(-c3cccc4ccccc34)n2)c1
inactive: [1] | [2] | [3] | [4] | [6] | [5]

Cc1ccc(C(=O)N2CCC(CCC(=O)N3CCCCC3)CC2)cc1
inactive: [1] | [2] | [3] | [4]

Cc1ccc(-c2nn3c(C)nnc3s2)cc1NCc1ccc(-c2cccc(Cl)c2)o1
active: [1] 3.18 µM | [2] 3.57 µM | [3] 12.7 µM | [4] 12.7 µM | [5] 6.34 µM
inactive: [6]

Cc1ccc2nc3sc(C(=O)NCCN4CCOCC4)cc3cc2c1
inactive: [1] | [2] | [3] | [4] | [6] | [5]

O=C(Nc1cc(Cc2ccccc2)ccn1)c1ccc(-c2cccc([N+](=O)[O-])c2)o1
inactive: [6]
active: [1] 11.2 µM | [2] 7.08 µM | [3] 7.94 µM | [4] 5.01 µM

COc1ccc(-c2ccc(CNc3ccc(N4CCN(C(=O)OC(C)(C)C)CC4)cc3)o2)cc1
inactive: [2] | [3] | [6]
active: [1] 1.13 µM | [4] 11.3 µM | [5] 11.3 µM

Cc1c(NC(=O)c2cc3c(s2)CCCC3)cccc1-c1cn(C)c(=O)c(Nc2ccc(C3C(=O)N(C)CCN3C)cc2)n1 (stereo unspecified)
active: [2] 10 µM | [3] 2 µM and 7.94 µM | [7] 16.6 µM | [8] 16.6 µM
not listed: [5]
inactive: all other assays above

CC(=O)Nc1ccc(Nc2nc3c(S(=O)(=O)c4cccc(Cl)c4)nnn3c3ccsc23)cc1
inactive: [1] | [2] | [4] | [5]
active: [3] 28.2 µM

Cc1ccc(-c2ccc(C=O)cc2)c(C)c1
active: [1] 4.7 µM | [2] 15.8 µM | [3] 0.355 µM | [4] 12.6 µM

Fc1c(-c2ccc3ncnc(NCc4cccs4)c3c2)ccc2c1OCO2
inactive: [1] | [2] | [3] | [4] | [6] | [5]

O=S(=O)(NCCc1nnc2ccc(SCc3ccc(C(F)(F)F)cc3)nn12)c1ccccc1
active: [3] 25.1 µM
inactive: [1] | [2] | [4] | [5]

CC(C)(C)OC(=O)N1CCN(c2ccc(NCc3ccc(-c4ccccc4F)o3)cc2)CC1
inactive: [3] | [4] | [6]
active: [1] 1.27 µM | [2] 12.7 µM

CCn1cc2nc(SCc3ccc(C)cc3)n(CCc3ccccc3)c(=O)c2n1
active: [1] 14.1 µM | [2] 10 µM | [3] 0.447 µM | [4] 7.94 µM

Cc1nc(SCC(=O)c2ccc(F)cc2)n[nH]1
inactive: [1] | [2] | [3] | [4] | [6] | [5]

CC(C)C[C@H](NC(=O)CNC(=O)OCc1ccccc1)C(=O)N[C@@H](Cc1ccccc1)C(=O)CCl (Cbz-Gly-Leu-Phe-CH2Cl)
inactive: [1] | [2] | [3] | [6] | [5]
active: [4] 8.96 µM

COc1ccc(-n2ccnc(NCc3ccc(Cl)cc3)c2=O)cc1
active: [1] 14.1 µM
inactive: [2] | [3] | [4]

O=Cc1c(-c2ccccc2)no[n+]1[O-]
inactive: [6]
active: [1] 14.2 µM | [2] 0.565 µM | [3] 4 µM | [4] 11.3 µM | [5] 0.504 µM

COc1ccccc1-c1cc(-c2ccccc2OC)c2onc(C)c2n1
active: [3] 25.1 µM
inactive: [1] | [2] | [4]

COc1ccccc1-c1cc(NCCc2ccccn2)c2onc(C)c2n1
active: [3] 22.4 µM
inactive: [1] | [2] | [4] | [5]

Cc1ccc(CCNc2ncnc3onc(-c4ccc(Cl)cc4)c23)cc1
inactive: [1] | [2] | [4] | [5]
active: [3] 4.47 µM

O=C(O)c1cccnc1SC1=NS(=O)(=O)c2ccccc21
active: [4] 31.8 µM
inactive: [1] | [2] | [3] | [6]

Cc1cc(-c2nnc3n2CCCCC3)c(C)n1-c1cccc(C#N)c1
inactive: [1] | [2] | [4] | [6]

COc1ccc(CC(=O)Nc2c(C(=O)N3CCN(c4ccccc4)CC3)oc3ccccc23)cc1OC
inactive: [1] | [2] | [4]

CC(C)(C)OC(=O)N1CCN(c2ccc(NCc3ccc(-c4cccc([N+](=O)[O-])c4)o3)cc2)CC1
active: [1] 0.896 µM | [2] 4 µM | [5] 14.2 µM
inactive: [3] | [6]
